The text below walks through data of PubChem BioAssay (EPA / NIEHS).

The nature of assay [1]: ATG_TGFb_CIS: Attagene CIS-FACTORIAL HepG2 Assay for human Transforming Growth Factor (TGF) (AID 2282967; active = hit-call score of the fitted dose curve at least 0.9, where 1 is the maximum; inactive = score below 0.9). The settings on record: HepG2 Attagene CIS TGFb reporter, mRNA transcription; actives raise or lower the signal. The procedure, abridged:
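Transcript-level reporter readout: HepG2 transfectants, 24 h exposure, RNA to cDNA, reporter-specific PCR, fluorescent primer extension, capillary sizing against ROX standards. Gain- or loss-of-signal relative to DMSO.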

Assay [2] in a line: ATG_VDRE_CIS: Attagene CIS-FACTORIAL HepG2 Assay for human Vitamin D Receptor Element (VDRE) (AID 2282968; active = hit-call score of the fitted dose curve at least 0.9, where 1 is the maximum; inactive = score below 0.9). To be noted: HepG2 VDRE cis-reporter transcription, actives raise or lower the signal. The procedure, abridged:
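RT-PCR/CE readout of reporter mRNA; HepG2, transient transfection, 24 h dosing; DMSO baseline; bidirectional analysis.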

Assay [3] concerns the target X-box-binding protein 1 (Homo sapiens) (UniProt P17861). In words: ATG_Xbp1_CIS: Attagene CIS-FACTORIAL HepG2 Assay for human X-box Binding Protein 1 (XBP1) (AID 2282972; active = hit-call score of the fitted dose curve at least 0.9, where 1 is the maximum; inactive = score below 0.9). To be noted: HepG2 XBP1 cis-element reporter, Attagene multiplex; actives raise or lower the signal. The method, boiled down:
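Fluorescence-labelled cDNA fragments from reporter transcripts, separated by capillary electrophoresis, give the signal. Source: HepG2 cells transfected with promoter-driven reporter units, harvested 24 h post-dose. DMSO served as reference for bidirectional curve fitting.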

Assay [4] is described as follows: ATG_M_19_TRANS: Attagene TRANS-FACTORIAL HepG2 Assay for M19 Transcription Factor (Internal Marker) (AID 2282974). To be noted: HepG2 Attagene TRANS-FACTORIAL M19 internal marker reporter. The procedure, abridged: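 Cells: human HepG2, transiently transfected with multiplexed reporter transcription units. Exposure: 24 h. Detection: RT-PCR of reporter mRNA with capillary electrophoresis. Analysis: gain-of-signal vs DMSO.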

Assay [5] can be described thus: ATG_GAL4_TRANS: Attagene TRANS-FACTORIAL HepG2 Assay for GAL4 (Internal Marker) (AID 2282976). To be noted: HepG2 Attagene TRANS GAL4 internal marker reporter. The method, boiled down: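 RT-PCR/capillary electrophoresis readout of reporter mRNA. HepG2, transient MRTU transfection (GAL4-UAS reporters), 24 h compound exposure. Background-control endpoint, positive direction vs DMSO baseline.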

Assay [6] concerns the target Glucocorticoid receptor (Homo sapiens) (UniProt P04150). In words: ATG_GR_TRANS: Attagene TRANS-FACTORIAL HepG2 Assay for human Glucocorticoid Receptor (GR) (AID 2282978).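 Also: activators score as hits since higher reporter transcript over DMSO is fitted.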 To be noted: HepG2 Attagene TRANS GR reporter, mRNA transcription. The method, boiled down: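 In this trans-factorial format, exogenous NR-GAL4 chimeric proteins in transfected HepG2 cells regulate GAL4-UAS reporter transcription. After 24 h treatment, reporter mRNA induction relative to DMSO is read by RT-PCR and capillary electrophoresis.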

For assay [7], the target named is Bile acid receptor (Homo sapiens) (UniProt Q96RI1). In words: ATG_FXR_TRANS: Attagene TRANS-FACTORIAL HepG2 Assay for Farnesoid X Receptor (FXR) (AID 2282979).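 Also: hits raise reporter mRNA above DMSO so AC50 marks FXR activation.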 The settings on record: HepG2 Attagene TRANS FXR-GAL4 reporter transcription. The procedure, abridged: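 Read-out: fluorescent reporter transcripts quantified by capillary electrophoresis after RT-PCR of total RNA. Source cells were HepG2 transiently carrying chimeric NR-GAL4 plus GAL4-UAS reporter units, dosed 24 h. Activity fitted upward relative to DMSO baseline.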

Assay [8] addresses Hepatocyte nuclear factor 4-alpha (Homo sapiens) (UniProt P41235). In words: ATG_HNF4a_TRANS: Attagene TRANS-FACTORIAL HepG2 Assay for human Hepatocyte Nuclear Factor 4 alpha (HNF4a) (AID 2282982). To be noted: HepG2 HNF4a transactivation reporter, mRNA readout. The procedure, abridged: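 Cells used were human HepG2, transiently carrying GAL4-UAS reporter units read out against exogenous NR-GAL4 chimeras. Reporter transcript levels after 24 h dosing were quantified by fluorescent RT-PCR and capillary electrophoresis.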

A short description of assay [9]: ATG_M_06_TRANS: Attagene TRANS-FACTORIAL HepG2 Assay for M06 Transcription Factor (Internal Marker) (AID 2282983). The settings on record: HepG2 Attagene TRANS M06 internal marker reporter. The procedure, abridged: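 After a 24 h chemical treatment of transfected HepG2, RNA underwent DNase I treatment, reverse transcription and reporter-specific PCR; labelled, HpaI-digested products were sized by capillary electrophoresis. Signal increase relative to DMSO defined activity.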

Assay [10] can be described thus: ATG_M_32_TRANS: Attagene TRANS-FACTORIAL HepG2 Assay for M32 Transcription Factor (Internal Marker) (AID 2282984).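 Also: transcript level of a background control reporter unit measured by RT-PCR and capillary electrophoresis.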 The settings on record: HepG2 Attagene TRANS M32 internal marker reporter. The method, boiled down: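 Human hepatoma HepG2, transient MRTU transfection, 24 h treatment. RNA → RT-PCR → fluorescent primer extension → HpaI digest (2 h, 37 C) → CE. Positive-direction fit vs DMSO.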

Assay [11] concerns the target Nuclear receptor subfamily 4 group A member 2 (Homo sapiens) (UniProt P43354). In words: ATG_NURR1_TRANS: Attagene TRANS-FACTORIAL HepG2 Assay for human Nuclear Receptor Related Protein 1 (NURR1) (AID 2282985). The settings on record: HepG2 Attagene TRANS reporter, mRNA readout. The procedure, abridged: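 After 24 h chemical dosing, total RNA from transiently transfected HepG2 cells was reverse-transcribed and reporter cDNA PCR-amplified, FAM-labelled and analysed by capillary electrophoresis. Activity fitted in positive direction, DMSO as negative control.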

The target in assay [12] is Transcriptional activator Myb (Homo sapiens) (UniProt P10242). In words: ATG_Myb_CIS: Attagene CIS-FACTORIAL HepG2 Assay for human Myeloblastosis (Myb) Proto-Oncogene Transcription Factor (AID 2282986; active = hit-call score of the fitted dose curve at least 0.9, where 1 is the maximum; inactive = score below 0.9). The settings on record: HepG2 Attagene CIS-FACTORIAL Myb reporter transcription; actives raise or lower the signal. The procedure, abridged:
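Steps: transfect HepG2 with cis-regulated reporter units; dose with chemical for 24 h; isolate RNA, reverse-transcribe, PCR-amplify and FAM-label reporter sequences; digest with HpaI; resolve by capillary electrophoresis. Activity fitted in both directions relative to DMSO.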

In assay [13] the target is Nuclear respiratory factor 1 (Homo sapiens) (UniProt Q16656). In words: ATG_NRF1_CIS: Attagene CIS-FACTORIAL HepG2 Assay for human Nuclear Respiratory Factor 1 (NRF1) Orphan Gene (AID 2282987; active = hit-call score of the fitted dose curve at least 0.9, where 1 is the maximum; inactive = score below 0.9). The settings on record: HepG2 NRF1 cis-element reporter, Attagene multiplex; actives raise or lower the signal. The method, boiled down: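 Fluorescence intensity of labelled reporter cDNA fragments, resolved by capillary electrophoresis, served as readout for NRF1 cis-element activity. Transiently transfected HepG2 cells were dosed for 24 hours; activity in either direction was fitted against DMSO negative control.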

The nature of assay [14]: ATG_NFI_CIS: Attagene CIS-FACTORIAL HepG2 Assay for human Nuclear Factor I (NFI) (AID 2282989; active = hit-call score of the fitted dose curve at least 0.9, where 1 is the maximum; inactive = score below 0.9). To be noted: HepG2 cis-regulatory reporter, NFI response element transcription; actives raise or lower the signal. The method, boiled down: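 After transient transfection of HepG2 with cis-promoter reporter constructs and 24 h dosing, RNA is reverse-transcribed, amplified, 6-FAM end-labelled and HpaI-digested before capillary analysis. Bidirectional curve fitting against DMSO.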

The target of assay [15] is Estrogen receptor (Homo sapiens) (UniProt P03372). In words: ATG_ERa_TRANS: Attagene TRANS-FACTORIAL HepG2 Assay for human Estrogen Receptor alpha (ERa) (AID 2282970). The settings on record: HepG2 Attagene TRANS ERa GAL4 reporter, mRNA. The method, boiled down:
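After 24 h of compound treatment, RNA from HepG2 cells bearing transfected GAL4-UAS reporter constructs is converted to cDNA, amplified and fluorescently labelled. Capillary electrophoresis resolves the ERa-linked reporter; DMSO serves as negative control.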

The target of assay [16] is Steroid hormone receptor ERR1 (Homo sapiens) (UniProt P11474). In words: ATG_ERRa_TRANS: Attagene TRANS-FACTORIAL HepG2 Assay for human Estrogen-Related Receptor alpha (ERRa) (AID 2282971). The settings on record: HepG2 Attagene TRANS reporter, ERRa transactivation. The procedure, abridged: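 Transfected HepG2, 24 h dosing, ERRa-Gal4 chimera driving GAL4-UAS reporter. Readout: reporter mRNA via RT-PCR plus capillary electrophoresis (fluorescence). Positive direction vs DMSO control.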

Assay [17] concerns the target Estrogen-related receptor gamma (Homo sapiens) (UniProt P62508). In words: ATG_ERRg_TRANS: Attagene TRANS-FACTORIAL HepG2 Assay for human Estrogen-Related Receptor gamma (ERRg) (AID 2282977).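 Also: hits increase reporter signal over DMSO so potencies reflect activators.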 To be noted: HepG2 Attagene TRANS reporter, ERRg transactivation. The procedure, abridged: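 Transfect HepG2 with multiple GAL4-UAS reporter transcription units; dose chemicals 24 h; isolate RNA, reverse-transcribe with oligo(dT), PCR-amplify, label with 6-FAM, digest with HpaI; size fragments by capillary electrophoresis. DMSO serves as negative control.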

In assay [18] the target is Oxysterols receptor LXR-alpha (Homo sapiens) (UniProt Q13133). In words: ATG_LXRa_TRANS: Attagene TRANS-FACTORIAL HepG2 Assay for human Liver X Receptor alpha (LXRa) (AID 2282980). The settings on record: HepG2 Attagene TRANS reporter, LXRa transactivation. The procedure, abridged:
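Read-out: reporter transcript levels by RT-PCR plus capillary electrophoresis, fluorescence intensity. Transiently transfected HepG2, exogenous NR-GAL4 chimera, GAL4-UAS reporters; 24 h compound exposure. Activity = increase over DMSO negative control.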

The target of assay [19] is Oxysterols receptor LXR-beta (Homo sapiens) (UniProt P55055). In words: ATG_LXRb_TRANS: Attagene TRANS-FACTORIAL HepG2 Assay for human Liver X Receptor beta (LXRb) (AID 2282981). The settings on record: HepG2 Attagene TRANS GAL4-LXRb reporter, mRNA. The method, boiled down:
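In this TRANS format, exogenous chimeric NR-Gal4 protein activity, not endogenous factors, drives reporter expression in transfected human HepG2 cells. Exposure lasted 24 h; reporter mRNA was read by fluorescent capillary electrophoresis.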

Results filed as inconclusive are left out. More than one record can exist for a structure, and the calls need not agree. Active and inactive are the calls of the source. The calls were made as follows, unless noted: active = hit-call score of the fitted dose curve at least 0.9, where 1 is the maximum; inconclusive = response in the unintended direction; inactive = score below 0.9.

Sequence of Nuclear respiratory factor 1 (Homo sapiens) (Q16656 whole entry, looked up, the tested form may be a part): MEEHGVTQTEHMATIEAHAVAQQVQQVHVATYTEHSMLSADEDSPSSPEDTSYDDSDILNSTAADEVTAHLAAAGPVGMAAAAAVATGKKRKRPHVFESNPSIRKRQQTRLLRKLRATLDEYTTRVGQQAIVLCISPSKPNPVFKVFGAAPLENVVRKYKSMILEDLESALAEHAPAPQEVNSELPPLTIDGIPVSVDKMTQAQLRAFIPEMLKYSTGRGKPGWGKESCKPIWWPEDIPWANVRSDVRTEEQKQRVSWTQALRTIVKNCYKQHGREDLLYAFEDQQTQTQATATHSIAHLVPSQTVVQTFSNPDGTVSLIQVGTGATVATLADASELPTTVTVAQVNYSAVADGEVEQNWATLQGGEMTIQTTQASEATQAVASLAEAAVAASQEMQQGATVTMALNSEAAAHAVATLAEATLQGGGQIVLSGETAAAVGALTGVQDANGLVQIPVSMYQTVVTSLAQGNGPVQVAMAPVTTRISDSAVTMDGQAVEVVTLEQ
Sequence of Nuclear receptor subfamily 4 group A member 2 (Homo sapiens) (P43354 whole entry, looked up): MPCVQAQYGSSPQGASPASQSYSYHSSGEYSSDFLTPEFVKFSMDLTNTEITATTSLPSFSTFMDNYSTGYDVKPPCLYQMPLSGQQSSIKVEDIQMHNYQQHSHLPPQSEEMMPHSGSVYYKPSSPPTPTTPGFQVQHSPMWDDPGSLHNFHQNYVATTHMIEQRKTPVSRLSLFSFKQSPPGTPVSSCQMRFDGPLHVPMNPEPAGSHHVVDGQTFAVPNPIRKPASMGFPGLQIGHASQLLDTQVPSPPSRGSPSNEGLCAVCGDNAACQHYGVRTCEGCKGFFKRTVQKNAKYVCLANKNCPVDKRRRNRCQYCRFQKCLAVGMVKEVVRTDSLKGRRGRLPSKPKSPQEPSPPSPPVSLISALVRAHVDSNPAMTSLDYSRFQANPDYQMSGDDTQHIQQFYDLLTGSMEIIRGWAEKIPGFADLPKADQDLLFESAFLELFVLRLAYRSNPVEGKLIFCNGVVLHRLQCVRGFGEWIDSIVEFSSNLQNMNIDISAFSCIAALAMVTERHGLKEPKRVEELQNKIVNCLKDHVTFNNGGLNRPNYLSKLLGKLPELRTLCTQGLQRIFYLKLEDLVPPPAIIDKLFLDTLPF
Sequence of X-box-binding protein 1 (Homo sapiens) (P17861 whole entry, looked up, the tested form may be a part): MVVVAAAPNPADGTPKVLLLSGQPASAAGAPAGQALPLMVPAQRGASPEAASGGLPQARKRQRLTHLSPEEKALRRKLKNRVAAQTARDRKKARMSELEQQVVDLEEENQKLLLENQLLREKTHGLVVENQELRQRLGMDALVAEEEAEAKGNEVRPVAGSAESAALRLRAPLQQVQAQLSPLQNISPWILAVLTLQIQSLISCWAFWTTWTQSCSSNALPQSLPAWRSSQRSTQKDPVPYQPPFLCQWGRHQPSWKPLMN
Sequence of Steroid hormone receptor ERR1 (Homo sapiens) (P11474 whole entry, looked up, the tested form may be a part): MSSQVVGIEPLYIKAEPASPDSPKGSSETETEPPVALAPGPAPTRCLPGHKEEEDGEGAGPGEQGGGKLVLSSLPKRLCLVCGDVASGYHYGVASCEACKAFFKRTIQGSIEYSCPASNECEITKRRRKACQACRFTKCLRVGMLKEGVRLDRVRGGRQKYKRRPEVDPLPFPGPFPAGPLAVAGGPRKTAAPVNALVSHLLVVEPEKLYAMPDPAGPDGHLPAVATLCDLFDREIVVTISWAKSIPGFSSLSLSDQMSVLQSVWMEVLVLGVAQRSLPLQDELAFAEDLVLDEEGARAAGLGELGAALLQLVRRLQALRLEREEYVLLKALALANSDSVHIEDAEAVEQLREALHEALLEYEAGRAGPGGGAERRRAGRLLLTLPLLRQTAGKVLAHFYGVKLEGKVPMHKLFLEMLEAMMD
Sequence of Oxysterols receptor LXR-beta (Homo sapiens) (P55055 whole entry, looked up, the tested form may be a part): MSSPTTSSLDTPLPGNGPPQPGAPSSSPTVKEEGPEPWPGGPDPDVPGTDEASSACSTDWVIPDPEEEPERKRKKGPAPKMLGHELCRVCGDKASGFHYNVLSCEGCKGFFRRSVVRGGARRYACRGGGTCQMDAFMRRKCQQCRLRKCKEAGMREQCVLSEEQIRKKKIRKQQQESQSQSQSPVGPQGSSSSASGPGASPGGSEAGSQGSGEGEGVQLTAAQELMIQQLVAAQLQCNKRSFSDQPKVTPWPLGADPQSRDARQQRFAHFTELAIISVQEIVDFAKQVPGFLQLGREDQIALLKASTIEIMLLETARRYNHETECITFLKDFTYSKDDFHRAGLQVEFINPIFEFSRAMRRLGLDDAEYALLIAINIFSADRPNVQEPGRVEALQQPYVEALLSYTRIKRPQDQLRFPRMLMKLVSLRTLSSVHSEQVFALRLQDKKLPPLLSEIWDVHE
Sequence of Bile acid receptor (Homo sapiens) (Q96RI1 whole entry, looked up, the tested form may be a part): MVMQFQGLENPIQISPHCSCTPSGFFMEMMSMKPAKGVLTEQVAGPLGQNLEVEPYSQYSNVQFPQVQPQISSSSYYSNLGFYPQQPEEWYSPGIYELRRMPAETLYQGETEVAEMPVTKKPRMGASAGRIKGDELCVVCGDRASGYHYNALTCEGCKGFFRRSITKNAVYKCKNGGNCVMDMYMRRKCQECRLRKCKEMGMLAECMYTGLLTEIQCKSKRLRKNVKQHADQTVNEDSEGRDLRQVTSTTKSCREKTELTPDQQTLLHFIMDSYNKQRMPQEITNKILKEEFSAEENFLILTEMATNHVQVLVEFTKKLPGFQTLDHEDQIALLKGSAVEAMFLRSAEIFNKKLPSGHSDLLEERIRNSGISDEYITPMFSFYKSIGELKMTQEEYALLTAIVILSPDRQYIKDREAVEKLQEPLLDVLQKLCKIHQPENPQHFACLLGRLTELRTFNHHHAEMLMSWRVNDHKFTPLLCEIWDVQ
Sequence of Glucocorticoid receptor (Homo sapiens) (P04150 whole entry, looked up, the tested form may be a part): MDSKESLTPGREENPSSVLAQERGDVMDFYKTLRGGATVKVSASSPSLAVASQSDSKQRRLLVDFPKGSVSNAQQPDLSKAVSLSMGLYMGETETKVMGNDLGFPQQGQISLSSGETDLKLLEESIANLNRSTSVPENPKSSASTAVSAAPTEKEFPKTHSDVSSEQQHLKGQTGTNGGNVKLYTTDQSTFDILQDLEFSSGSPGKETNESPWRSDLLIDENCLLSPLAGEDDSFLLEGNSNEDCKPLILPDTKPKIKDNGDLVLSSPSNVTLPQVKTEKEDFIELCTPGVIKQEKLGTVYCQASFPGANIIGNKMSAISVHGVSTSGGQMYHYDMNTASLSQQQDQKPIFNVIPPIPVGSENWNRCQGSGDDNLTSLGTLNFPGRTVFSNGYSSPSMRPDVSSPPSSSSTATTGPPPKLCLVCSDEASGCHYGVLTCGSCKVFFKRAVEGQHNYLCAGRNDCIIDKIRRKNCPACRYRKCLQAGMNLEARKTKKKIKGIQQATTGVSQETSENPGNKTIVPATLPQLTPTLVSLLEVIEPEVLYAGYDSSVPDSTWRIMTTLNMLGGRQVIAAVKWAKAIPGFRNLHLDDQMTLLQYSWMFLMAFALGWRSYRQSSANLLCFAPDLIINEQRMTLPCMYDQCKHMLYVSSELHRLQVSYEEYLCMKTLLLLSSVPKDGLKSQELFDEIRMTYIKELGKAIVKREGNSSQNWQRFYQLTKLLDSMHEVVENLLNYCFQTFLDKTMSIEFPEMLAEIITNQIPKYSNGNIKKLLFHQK
Sequence of Transcriptional activator Myb (Homo sapiens) (P10242 whole entry, looked up): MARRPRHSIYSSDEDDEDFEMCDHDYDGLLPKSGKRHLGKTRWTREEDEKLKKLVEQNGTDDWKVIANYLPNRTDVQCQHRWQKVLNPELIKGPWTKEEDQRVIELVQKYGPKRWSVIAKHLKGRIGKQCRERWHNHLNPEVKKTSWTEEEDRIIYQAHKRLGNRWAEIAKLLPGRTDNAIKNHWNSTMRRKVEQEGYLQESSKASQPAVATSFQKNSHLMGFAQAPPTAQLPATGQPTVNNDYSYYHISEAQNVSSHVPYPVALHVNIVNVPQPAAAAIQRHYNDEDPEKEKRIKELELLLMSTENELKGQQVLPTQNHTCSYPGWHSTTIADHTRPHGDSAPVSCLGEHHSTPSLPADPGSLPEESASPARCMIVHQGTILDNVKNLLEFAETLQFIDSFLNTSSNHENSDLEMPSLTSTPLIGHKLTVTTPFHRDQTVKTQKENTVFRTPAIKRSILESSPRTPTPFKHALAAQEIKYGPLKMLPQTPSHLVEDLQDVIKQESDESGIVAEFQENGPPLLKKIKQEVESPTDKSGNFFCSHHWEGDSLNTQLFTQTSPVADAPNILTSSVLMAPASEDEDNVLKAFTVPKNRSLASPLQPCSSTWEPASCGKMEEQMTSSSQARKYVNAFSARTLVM
Sequence of Estrogen receptor (Homo sapiens) (P03372 whole entry, looked up, the tested form may be a part): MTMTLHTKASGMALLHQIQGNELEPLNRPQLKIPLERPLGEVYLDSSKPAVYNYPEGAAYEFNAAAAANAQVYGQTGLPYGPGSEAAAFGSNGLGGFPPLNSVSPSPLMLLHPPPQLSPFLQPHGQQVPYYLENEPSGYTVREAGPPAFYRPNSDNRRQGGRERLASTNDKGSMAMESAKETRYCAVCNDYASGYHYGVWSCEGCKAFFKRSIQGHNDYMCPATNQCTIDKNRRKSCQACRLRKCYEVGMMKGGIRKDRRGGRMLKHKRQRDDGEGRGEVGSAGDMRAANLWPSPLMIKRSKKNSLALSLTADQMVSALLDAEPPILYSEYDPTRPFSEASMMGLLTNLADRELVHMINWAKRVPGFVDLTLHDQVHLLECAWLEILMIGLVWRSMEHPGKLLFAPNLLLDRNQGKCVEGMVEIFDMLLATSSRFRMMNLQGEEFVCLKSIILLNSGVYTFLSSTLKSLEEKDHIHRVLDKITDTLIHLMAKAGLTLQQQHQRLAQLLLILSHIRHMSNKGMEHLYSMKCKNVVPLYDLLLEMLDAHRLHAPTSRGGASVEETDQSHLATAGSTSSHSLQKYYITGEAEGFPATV

As usually defined, the AC50 is the concentration at which the activity in the assay is half-maximal. Take `CCOC(=O)c1ccc(O)cc1`: the result in [1], in assay [2], in assay [3], in assay [4], in assay [5] and in [6] was inactive. Also, the result in [7], in assay [8], in assay [9], in assay [10], in [11] and in [12] was inactive. Besides, the compound was classed as inactive in assay [13] and in assay [14]. Also, the half-maximal activity concentration (AC50) was 42.8 µM (active) in [2] and 100 µM (active) in assay [3].

Turning to `COC(=O)c1cccc(C)c1S(=O)(=O)NC(=O)Nc1nc(OCC(F)(F)F)nc(N(C)C)n1`, the compound was classed as inactive in assay [1], in [2], in assay [15], in assay [16], in assay [3] and in [4]. Besides, the compound was classed as inactive in [17], in assay [6], in assay [18], in assay [19], in [10] and in [11]. Moreover, the call in assay [12], in assay [13] and in [14] was inactive.

Take `O=C(c1ccccc1)C1CCCCC1`: the compound was classed as inactive in [1], in [2], in assay [16], in assay [3], in assay [4] and in assay [5]. Moreover, the outcome in assay [6], in assay [7], in assay [19], in assay [9], in assay [10] and in [11] was inactive. Also, the result in assay [12], in assay [13] and in assay [14] was inactive. For the same compound, the concentration at half-maximal activity (AC50) was 42.8 µM (active) in assay [2] and 25.3 µM (active) [middle of 4 runs] in [15].

As for `CCC(O)=C1C(=O)CC(C(=O)O)CC1=O` (centres undefined), the compound was called inactive in [1], in assay [2], in [15], in [16], in assay [3] and in [4]. In addition, the result in assay [6], in assay [19], in assay [9], in assay [10], in [11] and in assay [12] was inactive. For the same compound, the outcome in assay [13] and in assay [14] was inactive.

As for `CCOC(=O)NCCOc1ccc(Oc2ccccc2)cc1`, the compound was called inactive in [1], in assay [16], in [3], in [4], in assay [17] and in assay [7]. For the same compound, the outcome in [18], in assay [9], in assay [11], in assay [12], in assay [13] and in [14] was inactive. Moreover, the values for the concentration at half-maximal activity (AC50) in assay [2] and in [15] were 27.4 µM (active) and 13.8 µM (active), respectively.

As to `COC(=O)c1ccccc1S(=O)(=O)NC(=O)Nc1nc(OC(F)F)cc(OC(F)F)n1`, the compound was called inactive in [1], in assay [2], in assay [15], in [3], in assay [4] and in assay [6]. Further, the call in [19], in [8], in assay [10], in [11], in assay [12] and in assay [13] was inactive. For the same compound, the compound was classed as inactive in assay [14].
